The whole screen tested about 3,200 compounds, of which about 300 (9.4%) showed activity. What follows is part of a selection rich in actives, with near analogues and random picks from the rest.
System: A673/TR/shEF
Test: cell viability (LOESS-normalised, relative to median of negative controls) (log2 ratio); higher = more viable cells (less compound effect), active = hit call of the paper (over 3 MAD below the median)
Details: treatment time: 72 h
Outline: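 Doxycycline, present or absent from 24 h before compounds, was used to induce EWS-FLI1 shRNA knockdown in A673/TR/shEF Ewing sarcoma cells at 1,500 per well in 384-well plates. Cells then received library compounds at two or more concentrations, or DMSO controls, for three days. Viability was measured by CellTiter-Glo luminescence on an Envision reader, and per-plate LOESS correction, division by the negative-control median and log2 transformation followed.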

[1] = 0.103 µM, library screen: screen3, EWS-FLI1 expression: high (no doxycycline)
[2] = 0.103 µM, library screen: screen3, EWS-FLI1 expression: low (doxycycline-induced shRNA knockdown)
[3] = 0.308 µM, library screen: screen3, EWS-FLI1 expression: high (no doxycycline)
[4] = 0.308 µM, library screen: screen3, EWS-FLI1 expression: low (doxycycline-induced shRNA knockdown)
[5] = 0.926 µM, library screen: screen3, EWS-FLI1 expression: high (no doxycycline)
[6] = 0.926 µM, library screen: screen3, EWS-FLI1 expression: low (doxycycline-induced shRNA knockdown)
[7] = 2.8 µM, library screen: screen3, EWS-FLI1 expression: high (no doxycycline)
[8] = 2.8 µM, library screen: screen3, EWS-FLI1 expression: low (doxycycline-induced shRNA knockdown)
[9] = 8.3 µM, library screen: screen3, EWS-FLI1 expression: high (no doxycycline)
[10] = 8.3 µM, library screen: screen3, EWS-FLI1 expression: low (doxycycline-induced shRNA knockdown)
[11] = 25 µM, library screen: screen3, EWS-FLI1 expression: high (no doxycycline)
[12] = 25 µM, library screen: screen3, EWS-FLI1 expression: low (doxycycline-induced shRNA knockdown)
[13] = 0.25 µM, library screen: screen1, EWS-FLI1 expression: high (no doxycycline)
[14] = 0.25 µM, library screen: screen1, EWS-FLI1 expression: low (doxycycline-induced shRNA knockdown)
[15] = 2.5 µM, library screen: screen1, EWS-FLI1 expression: high (no doxycycline)
[16] = 2.5 µM, library screen: screen1, EWS-FLI1 expression: low (doxycycline-induced shRNA knockdown)
[17] = 0.25 µM, library screen: screen2, EWS-FLI1 expression: high (no doxycycline)
[18] = 0.25 µM, library screen: screen2, EWS-FLI1 expression: low (doxycycline-induced shRNA knockdown)
[19] = 2.5 µM, library screen: screen2, EWS-FLI1 expression: high (no doxycycline)
[20] = 2.5 µM, library screen: screen2, EWS-FLI1 expression: low (doxycycline-induced shRNA knockdown)

Measured: cell viability (log2)

CCCCCCOC(=O)/N=C(/N)c1ccc(NCc2nc3cc(C(=O)N(CCC(=O)OCC)c4ccccn4)ccc3n2C)cc1
active: [11] -0.441
inactive: [1] -0.0699 | [2] -0.0234 | [3] -0.0119 | [4] -0.019 | [5] 0.046 | [6] -0.0404 | [7] -0.0778 | [8] 0.0123 | [9] -0.0381 | [10] 0.0285 | [12] 0.0312

CCN(CC)S(=O)(=O)c1ccc(C(=O)N(CCC(=O)OC)c2ccccn2)cc1
inactive: [13] 0.0834 | [14] 0.147 | [15] 0.162 | [16] 0.127

Cn1c(CNc2ccc(C(=N)N)cc2)nc2cc(C(=O)N(CCC(=O)O)c3ccccn3)ccc21
inactive: [1] 0.00826 | [2] 0.00201 | [3] 0.0563 | [4] 0.0276 | [5] 0.0456 | [6] 0.123 | [7] -0.0294 | [8] 0.0652 | [9] 0.0628 | [10] 0.0736 | [11] 0.0838 | [12] 0.0437

NCCCCCN
inactive: [13] 0.0699 | [14] 0.0406 | [15] 0.114 | [16] 0.103

Cc1coc2ccccc2c1=O
inactive: [13] 0.143 | [14] 0.1 | [15] 0.138 | [16] 0.165

CC1=CC(=O)CC(C)(C)[C@@]1(O)/C=C/C(C)=C\C(=O)O
inactive: [13] 0.103 | [14] 0.084 | [15] 0.143 | [16] 0.165

CC(=O)O[C@@H]1CC2C(C)(C)CCC(=O)[C@]2(C)C2CC[C@@]3(C)[C@H](c4ccoc4)OC(=O)C4OC43[C@@]21C (some centres undefined)
inactive: [13] 0.0305 | [14] 0.0828 | [15] 0.127 | [16] 0.0866

O=C(NC(C(=O)N1CCCCC1)=C1CCCCC1)c1ccccc1
inactive: [13] 0.107 | [14] 0.0798 | [15] 0.0724 | [16] 0.127

COC(=O)C1=C(C)N=c2s/c(=C/c3ccc(OC)cc3OC)c(=O)n2C1c1cccs1 (centres undefined)
inactive: [13] 0.0522 | [14] 0.13 | [15] 0.0666 | [16] 0.065

CCCCCCCCCCCC1=C(O)C(=O)C=C(O)C1=O
inactive: [13] 0.161 | [14] 0.0381 | [15] 0.097 | [16] 0.0519

CCCCCCCCc1ccc(CCC(N)(CO)CO)cc1
active: [11] -0.341 | [12] -0.161
inactive: [1] 0.0814 | [2] 0.0528 | [3] 0.0332 | [4] -0.0148 | [5] 0.0328 | [6] 0.0341 | [7] 0.00825 | [8] 0.0473 | [9] -0.0193 | [10] 0.0563

CC(=O)O[C@H]1C[C@@H](OC(C)=O)C(C)(C)C2CC(=O)[C@]3(C)C(CC[C@@]4(C)[C@H](c5ccoc5)OC(=O)[C@H]5O[C@]543)[C@]21C (some centres undefined)
inactive: [13] 0.116 | [14] 0.174 | [15] 0.177 | [16] 0.123

CCCCCCCCCCC[C@@H](C[C@@H]1OC(=O)[C@H]1CCCCCC)OC(=O)[C@H](CC(C)C)NC=O
inactive: [1] 0.0583 | [2] 0.00452 | [13] -0.0226 | [14] 0.0354 | [3] 0.0475 | [4] 0.11 | [5] -0.01 | [6] 0.0194 | [16] 0.178 | [7] -0.0124 | [8] 0.136 | [9] -0.103 | [10] -0.0203 | [11] -0.119 | [12] -0.0365
active: [15] -0.116

COC(=O)C[C@H]1C(C)(C)C2(Cl)O[C@@]34CC2C(=O)[C@]1(C)C3CC[C@]1(C)C4=CC(=O)O[C@H]1c1ccoc1 (some centres undefined)
inactive: [13] 0.0526 | [14] 0.0775 | [15] 0.126 | [16] 0.163

C=C1C(=O)O[C@@H]2C[C@@]3(C)CCC[C@H](C)C3=C[C@H]12
inactive: 0.025 µM, library screen: screen2, EWS-FLI1 expression: high (no doxycycline) 0.148 | 0.025 µM, library screen: screen2, EWS-FLI1 expression: low (doxycycline-induced shRNA knockdown) 0.0581 | [13] 0.0724 | [14] -0.00207 | [17] 0.177 | [18] 0.0288 | [15] 0.152 | [16] 0.0584 | [19] 0.0901 | [20] 0.000642 | 25 µM, library screen: screen2, EWS-FLI1 expression: high (no doxycycline) -0.0554 | 25 µM, library screen: screen2, EWS-FLI1 expression: low (doxycycline-induced shRNA knockdown) -0.102

CN(C)CCCN1c2ccccc2Sc2ccccc21
active: [19] -1.62 | [20] -0.801
inactive: [13] 0.0889 | [14] 0.0795 | [17] 0.0137 | [18] -0.394 | [15] 0.107 | [16] 0.224

CN(C)CCCN1c2ccccc2Sc2ccc(Cl)cc21
inactive: [1] 0.0728 | [2] 0.128 | [13] 0.1 | [14] 0.155 | [17] 0.141 | [18] 0.1 | [3] 0.122 | [4] 0.0127 | [5] 0.0627 | [6] 0.015 | [15] 0.206 | [16] 0.191 | [19] 0.129 | [20] 0.0664 | [7] -0.0176 | [8] 0.0383 | [9] 0.101 | [10] 0.0471 | [11] -0.0174 | [12] 0.0242

CN(C)CCCN1c2ccccc2Sc2ccc(C(F)(F)F)cc21
inactive: [13] 0.067 | [14] 0.0785 | [17] 0.0818 | [18] 0.0662 | [15] 0.0754 | [16] 0.158 | [19] 0.181 | [20] 0.0843

CC(=O)Oc1cc(-c2coc3cc(OC(C)=O)c(OC(C)=O)c(OC(C)=O)c3c2=O)cc(OC(C)=O)c1OC(C)=O
inactive: [13] 0.0397 | [14] -0.0292 | [15] 0.0912 | [16] -0.0545

CC1(C)C=Cc2c(c3c(c4c(=O)c(-c5ccc(O)cc5)coc24)OC(C)(C)CC3)O1
inactive: [13] 0.057 | [14] 0.068 | [15] 0.105 | [16] 0.116

NC1(C(=O)O)CCc2cc(C(=O)O)ccc21 (centres undefined)
inactive: [18] 0.0469 | [19] 0.0221 | [20] 0.107
active: [17] -0.364

C/C(=C\c1ccc(C(=O)O)cc1)c1ccc2c(c1)C(C)(C)CCC2(C)C
inactive: [17] 0.00709 | [18] 0.0496 | [19] 0.0275 | [20] 0.0889

O=C(O)c1ccc2c(c1)OCO2
inactive: [13] 0.146 | [14] 0.102 | [15] 0.137 | [16] 0.0963

C=C(C)Cn1c(COc2ccc(Cl)cc2Cl)n[nH]c1=S
inactive: [13] 0.0645 | [14] -0.015 | [15] 0.0851 | [16] -0.014

CC(C)CC(NP(=O)(O)O[C@@H]1O[C@@H](C)[C@H](O)[C@@H](O)[C@H]1O)C(=O)NC(Cc1c[nH]c2ccccc12)C(=O)O (some centres undefined)
inactive: [17] 0.0833 | [18] 0.00183 | [19] 0.149 | [20] -0.00437

COc1cc(CN2CCN(Cc3ccccc3F)CC2)cc(OC)c1OC
inactive: [13] 0.0928 | [14] 0.0533 | [15] 0.0786 | [16] 0.127

OC[C@H]1N[C@H](CO)[C@@H](O)[C@@H]1O
inactive: [17] 0.176 | [18] 0.0684 | [19] 0.108 | [20] 0.0354

Cc1ccc(C(C)C)c(O)c1C(=O)O
inactive: [13] 0.112 | [14] 0.00973 | [15] 0.164 | [16] 0.0715

CC(C)C[C@@H]1NC(=O)[C@H](CCCN)NC(=O)[C@H](C(C)C)NC(=O)[C@@H]2CCCN2C(=O)[C@@H](Cc2ccccc2)NC(=O)[C@H](CC(C)C)NC(=O)[C@H](CCCN)NC(=O)[C@H](C(C)C)NC(=O)[C@@H]2CCCN2C(=O)[C@@H](Cc2ccccc2)NC1=O
inactive: [16] -0.0354
active: [13] -1.96 | [14] -0.176 | [15] -3.79

CCC(C)C(N)C1=NC(C(=O)N[C@@H](CC(C)C)C(=O)N[C@H](CCC(=O)O)C(=O)N[C@H](C(=O)N[C@H]2CCCCNC(=O)[C@H](CC(N)=O)NC(=O)[C@@H](CC(=O)O)NC(=O)[C@H](Cc3cnc[nH]3)NC(=O)[C@@H](Cc3ccccc3)NC(=O)[C@H]([C@@H](C)CC)NC(=O)[C@@H](CCCN)NC2=O)[C@@H](C)CC)CS1 (some centres undefined)
inactive: [13] 0.0992 | [14] -0.0505 | [15] 0.131 | [16] 0.0875

CC(C)[C@@H]1NC(=O)[C@H](CCCCN)NC(=O)[C@@H](Cc2c[nH]c3ccccc23)NC(=O)[C@H](Cc2ccc(O)cc2)NC(=O)[C@H](C)N(C)C(=O)[C@H](Cc2ccccc2)NC1=O
inactive: [17] 0.191 | [18] 0.085 | [19] 0.149 | [20] 0.111

CC(C)C[C@@H]1NC(=O)[C@H](CCCN)NC(=O)[C@H](C(C)C)NC(=O)[C@H](Cc2ccc(O)cc2)N[C@@H](CCC(=O)O)C(=O)N[C@@H](CC(N)=O)C(=O)[C@@H](Cc2ccccc2)NC(=O)[C@H](Cc2ccccc2)NC(=O)[C@@H]2CCCN2C(=O)[C@@H](Cc2ccccc2)NC1=O
active: [13] -0.767 | [15] -2.84 | [16] -2.45
inactive: [14] -0.0111

CC1=CCCC(=O)C2CC(C)(C)C2CC1 (centres undefined)
inactive: [13] 0.0664 | [14] 0.0572 | [15] 0.102 | [16] 0.0635

CC(=O)O[C@H]1C[C@@]2(C)[C@H](c3ccoc3)OC(=O)[C@H]3O[C@]32[C@@]2(C)C1[C@]1(C)C(C[C@H]2OC(C)=O)C(C)(C)[C@H](OC(C)=O)C[C@@H]1OC(C)=O (some centres undefined)
inactive: [13] -0.00983 | [14] 0.0592 | [15] 0.0456 | [16] 0.0721

Reference: the supplement of paper PMC6089552
